# High-throughput results (PubChem)
# HPGD inh: qHTS Assay for Inhibitors of HPGD (15-Hydroxyprostaglandin Dehydrogenase). purified HPGD, NADH fluorescence kinetic, PGE2 substrate. 15-hydroxyprostaglandin dehydrogenase [NAD(+)] (Homo sapiens), P15428. AID 894, 2007. 4.3% of 150,000 active. Potency, µM, for the others: at the top dose activity change, negative = inhibition, hits mostly inhibitors; active means well fitted inhibition curve with a large enough effect, not every such curve was filed as active; inconclusive means small, poorly fitted or top-dose-only effect, or another doubt; inactive means no such curve, though single readings can be large or run the other way; further: on the % scale 0 is the no-effect control and ±100 the full control effect
# Target sequence (P15428 whole entry, looked up): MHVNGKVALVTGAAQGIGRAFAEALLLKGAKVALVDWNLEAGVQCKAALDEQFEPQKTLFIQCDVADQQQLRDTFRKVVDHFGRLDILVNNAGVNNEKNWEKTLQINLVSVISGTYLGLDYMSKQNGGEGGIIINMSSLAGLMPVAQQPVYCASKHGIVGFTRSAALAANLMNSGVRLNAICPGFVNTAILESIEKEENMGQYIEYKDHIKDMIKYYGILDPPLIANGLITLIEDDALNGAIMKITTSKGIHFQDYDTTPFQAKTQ
#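 NADH formation kinetics: reaction with 30 uM PGE2 and 1 mM NAD+ (final), 20 nM enzyme, Tris-HCl pH 8 with Tween 20, after 15 min compound preincubation at room temperature. Fluorescence change, last versus first of five reads.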
# HTT aggregate: qHTS Multiplex Assay to Identify Dual Action Probes in a Cell Model of Huntington: Aggregate Formation (GFP); PC12 HttQ103-GFP aggregates, Acumen cytometry, 40 h; Potency, µM (doses to about 46.1 µM), without a hit: top-dose activity change, negative = inhibition, usual class: inhibitors; 1.1% of 220,000 active; AID 1688, 2009; further: on the % scale 0 is the no-effect control and ±100 the full control effect; nearly all actives have a fitted effect of over 60% in size
#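 Huntingtin Q103 exon 1–GFP aggregates in induced PC12 cells (100 nM tebufenozide) were quantified by cytometry from lysates, with compounds dosed in titration.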
# HTT ATP protect: qHTS Multiplex Assay to Identify Dual Action Probes in a Cell Model of Huntington: Cytoprotection (ATP); PC12 HTT-Q103 induced, cytoprotection, ATP luminescence, 40 h; Potency, µM (top dose mostly 56.4 µM), for inactives: cytoprotection (ATP increase), most hits filed as activators; 0.14% of 230,000 active; further: % of control where 0% means no effect; nearly all actives have a fitted effect of over 45% in size
#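 Quantitative HTS on tebufenozide-induced (100 nM) PC12 cells expressing HTTQ103 exon 1–GFP; compounds tested as a concentration series; survival measured via cellular ATP.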
# ALDH1A1 inh: qHTS Assay for Inhibitors of Aldehyde Dehydrogenase 1 (ALDH1A1). 7.3% of 220,000 active. Aldehyde dehydrogenase 1A1 (Homo sapiens), P00352. Purified ALDH1A1, NADH fluorescence, propionaldehyde substrate. Potency, µM (highest dose often 75.3 µM), inactives show at the top dose activity, negative = inhibition, usual class: inhibitors; active means well fitted inhibition curve with a large enough effect, not every such curve was filed as active; inconclusive means small, poorly fitted or top-dose-only effect, or another doubt; inactive means no such curve, though single readings can be large or run the other way;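 further: plate controls were no enzyme wells and a reference inhibitor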
# Target sequence (P00352 whole entry, looked up): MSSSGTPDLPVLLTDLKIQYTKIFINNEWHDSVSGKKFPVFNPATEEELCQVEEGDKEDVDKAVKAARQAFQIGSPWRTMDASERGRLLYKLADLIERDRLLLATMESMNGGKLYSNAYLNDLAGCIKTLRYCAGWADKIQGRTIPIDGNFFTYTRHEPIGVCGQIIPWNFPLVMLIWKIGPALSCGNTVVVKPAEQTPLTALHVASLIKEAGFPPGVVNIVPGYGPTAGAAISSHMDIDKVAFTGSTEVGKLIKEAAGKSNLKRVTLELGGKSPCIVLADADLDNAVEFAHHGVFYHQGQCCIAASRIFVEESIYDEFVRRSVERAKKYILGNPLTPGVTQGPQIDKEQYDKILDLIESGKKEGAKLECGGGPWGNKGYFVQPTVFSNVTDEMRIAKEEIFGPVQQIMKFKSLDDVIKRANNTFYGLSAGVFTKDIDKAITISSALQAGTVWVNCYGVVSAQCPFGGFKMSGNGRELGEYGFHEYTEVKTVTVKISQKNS
# Luc counter: Counterscreen for Luciferase (Kinase-Glo TM) Inhibition; Potency, µM (doses to about 38.3 µM), for inactives: at the top dose activity change, negative = inhibition, most hits filed as inhibitors; 0.28% of 200,000 active; Luciferin 4-monooxygenase (Photuris pensylvanica), Q27757; Kinase-Glo luciferase, ATP luminescence, 8 min; further: on the % scale 0 is the no-effect control and ±100 the full control effect; nearly all actives have a fitted effect of over 60% in size
#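 Kinase-Glo luciferase light output from ATP and luciferin was measured with 10 uM ATP, within the enzyme's linear range. Buffer: 50 mM imidazole pH 7.2, 50 mM KCl, 7 mM MgCl2, 0.01% Tween 20, 0.05% BSA; luminescence read after 8 min at ambient temperature.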
# Lamin A splicing: qHTS Assay for Modulators of Lamin A Splicing | HeLa LMNA splicing GFP/RFP minigene ratio, 48 h | Potency, µM (series often up to 46.1 µM), without a hit: at the highest dose ratio change, negative = inhibition, actives largely listed as inhibitors | 0.01% of 200,000 active; active means well fitted inhibition curve with a large enough effect in the signal ratio, with a control signal flat, not every such curve was filed as active; inconclusive means small, poorly fitted or top-dose-only effect, or effect the other way, or a change in a side signal; the % refers to the signal ratio; further: on the % scale 0 is the no-effect control and ±100 the full control effect
#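 S3 HeLa cells stably expressing lamin A-EGFP splicing minigene plus DsRed2, 600 cells/well, 48 h compound exposure at 37C. Laser-scanning cytometry; analysed as GFP (500-530 nm)/RFP (575-640 nm) total intensity ratio; 0.5% DMSO vehicle.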
# * marks the source's active call; other numbers are inactive results; ? = inconclusive; nt = not tested or not shown; ! = a repeat was not active; [ ] = remark or other dose. An excerpt weighted towards active compounds, which were near 9% of everything screened. Unless noted, the call rests on the fitted dose curve; in most records, active means well fitted curve in the direction sought with a large enough effect; inconclusive means small, poorly fitted or top-dose-only effect, or another doubt; inactive means no such curve, though single readings can be large; an effect the other way counts as inactive or inconclusive. Potency means the concentration at half of the fitted maximal effect.
SMILES,HPGD inh,HTT aggregate,HTT ATP protect,ALDH1A1 inh,Luc counter,Lamin A splicing
Nc1nc2n(n1)C1(CCCCC1)C1=C(CCCC1)N2,-1%,17%,20%,?,1%,-6%
C=CCNC(=S)NNc1nc2c(c(=O)[nH]1)C1(CCCC1)Cc1ccccc1-2,?,-9%,5%[10 µM],3.5µM*,3%,-9%
NS(=O)(=O)c1ccc(NC(=O)COC(=O)c2cccc(S(=O)(=O)N3CCCC3)c2)cc1,nt,8%[9.22 µM],-14%[10 µM],nt,nt,nt
Nc1ccc(N2C(=O)c3ccccc3C2=O)c(Cl)c1,4%,nt,-4%[1.9 µM],-5%,1%,?
Cc1ccc(C)c(N2CCN(C(=O)c3ccc(NS(=O)(=O)c4c(C)noc4C)cc3)CC2)c1,-14%,?,-40%,-16%,-3%,?
CCCCOc1cccc(-c2cc(C(=O)NNC(=S)NCC)c3ccccc3n2)c1,-15%,-15%[9.22 µM],-25%,?,0%,?
Cc1cccc(C#Cc2ccccc2)n1,?,nt,-131%,-8%,13µM*,?
CCOC(=O)c1sc(N/N=C/c2cccc(C)c2)nc1C,-13%,19%,5%,-1%,0%,8%
CCSc1nc2c(c(=O)[nH]c(=O)n2C)n1C/C=C(/C)Cl,?,-19%,1%,14µM*,-6%,3%
CN(Cc1cccc(Cl)c1Cl)C(=O)c1ccc(NC(=O)CC#N)cc1,18µM*,13%,28%[10 µM],-15%,-2%,-3%
COc1cccc2cc(-c3ccnc(=S)[nH]3)oc12,nt,-14%,-21%,?,0%,nt
Cc1nn(-c2ccccc2)c(Cl)c1C(=O)Nc1nnc(C2CCCCC2)s1,-7%,-8%,-16%,4µM*,1%,?
Cc1c(C#N)c(NC(=O)CCl)n(Cc2ccc(F)cc2)c1C,nt,6.3µM*,-91%,?,nt,nt
O=C(Cc1cccc(C(F)(F)F)c1)NCc1cccc(Cl)c1,-27%,-4%,0%[10 µM],-1%,2%,-5%
CCN(CCCNC(=O)Cn1ncc2c(=O)oc3ccccc3c21)c1cccc(C)c1,-19%,-19%,-10%,-15%,2%,8%
C#CCNC(=O)C1=C[C@H](c2cn(C(C)=O)c3ccccc23)C[C@H](OCc2ccc(CO)cc2)O1,nt,-7%[9.22 µM],-3%[10 µM],?,nt,nt
O=C1C(Cl)=C(Nc2ccc3cn[nH]c3c2)C(=O)c2ccccc21,nt,4µM*,-98%[10 µM],nt,nt,nt
CCn1cc(C(=O)N2CCc3ccccc32)c(=O)c2cc(S(=O)(=O)N3CC(C)CC(C)C3)ccc21 (configuration not stated),?,0%,nt,8%,1%,?
O=C(Nc1cc(C(=O)N2CCCC2)ccc1N1CCCC1)c1ccccc1F,?,3%,17%,?,0%,-2%
CCOC(=O)C1=C(CSc2nc(C)ccc2C#N)OC(N)=C(C#N)C1c1cccc(OC)c1OC (configuration not stated),-8%,?,-16%[0.074 µM],28µM*,-2%,16%
O=C(CSc1nnc(-c2ccc(O)cc2)n1Cc1ccco1)c1ccccc1,-25%,5%,16%[10 µM],?,-4%,-11%
Cc1ccc(-n2c(COc3c(C)cccc3C)nnc2SCC(=O)Nc2nccs2)cc1,-1%,1%[9.22 µM],-7%,3%,1%,9%
COc1ccc(Nc2nc(NN)nc(C)c2[N+](=O)[O-])cc1,nt,?,nt,?,0%,nt
COc1cccc(Cn2c(=O)c(-c3cc(F)cc(F)c3)nc3cncnc32)c1,nt,nt,-75%,?,nt,?
CN1CCN(c2nc3ccccn3c(=O)c2/C=C(\C#N)S(=O)(=O)c2ccccc2)CC1,nt,-16%[9.22 µM],-9%[10 µM],nt,nt,nt
SMILES,HPGD inh,HTT aggregate,HTT ATP protect,ALDH1A1 inh,Luc counter,Lamin A splicing
Cc1ccc(C(=O)NC(=S)Nc2ccccc2C(F)(F)F)cc1,nt,-6%,-8%,13µM*,nt,?
C/C(Cn1cnc([N+](=O)[O-])n1)=N/NC(=O)COc1ccccc1Cl,-6%,-7%,9%[10 µM],14µM*,2%,-15%
CC(=O)OC1CC2C(C)(C)CCC(=O)[C@@]2(C)C2CC[C@@]3(C)C(c4ccoc4)OC(=O)C4OC43[C@]12C (some centres not stated),-2%,nt,3%,2%,-2%,nt
O=C(Nc1nc2c(s1)CN(Cc1ccccc1)CC2)c1c(F)cccc1F,nt,9%,-26%,19µM*,0%,-5%[46 µM]
CCCc1[nH]nc2c1C(c1ccc(O)c(OC)c1)C(C#N)=C(N)O2 (configuration not stated),-10%,21%,-5%,?,-4%,21%
COC(=O)c1c(C)[nH]c(C)c1-c1ccccc1Cl,-22%,8.9µM*,-15%,-13%,-6%,?
O=C(NNc1ccc([N+](=O)[O-])cc1)c1ccccc1Cl,nt,24%,nt,-5%,4%,nt
O=C(Nc1nccs1)c1cc2c(s1)-c1ccccc1OC2,?,0%,-52%,-10%,15%,-6%
C=CCn1c(=S)[nH]c2scc(-c3ccc(C)o3)c2c1=O,nt,22µM*,-5%[10 µM],?,0%,-12%[46 µM]
O=c1c2ccccc2sn1-c1ccc(S(=O)(=O)N2CCCC2)cc1,0.71µM*,16%,14%[10 µM],0.89µM*,-3%,-2%
O=C(COC(=O)Cc1ccsc1)NCc1ccc(Cl)cc1,28µM*,-3%,9%[1.9 µM],12%,-2%,-11%
O=C(CSc1nnc(-c2cccnc2)n1Cc1ccco1)c1ccccc1,16µM*,27%,1%,?,-6%,15%
CC(OC(=O)c1cc2ccccc2cc1O)C(=O)Nc1ccc(S(N)(=O)=O)cc1 (configuration not stated),nt,-3%[9.22 µM],8%[10 µM],nt,nt,nt
C/C=C/c1ccc(OCCCN2C(=O)NC(C)(C)C2=O)c(OC)c1,-13%,-2%[9.22 µM],-19%,14µM*,0%,8%
CC1=C(C(=O)N(C)C)C(c2ccc(Cl)c(Cl)c2)NC(=O)N1 (configuration not stated),-11%,-2%,-6%[0.074 µM],-3%,-1%,5%
O=C1c2oc3ccccc3c(=O)c2C(c2cccnc2)N1Cc1ccco1 (configuration not stated),-1%,3%,7%[1.9 µM],14µM*,3%,4%
N/C(=N\OC(=O)CCCCCN1C(=O)c2ccccc2C1=O)c1ccccc1,13µM*,-31%,20%[10 µM],?,9%,-13%
O=C(CSc1nc2ccccc2n1S(=O)(=O)c1ccccc1)N1CCCCC1,1.8µM*,10%,-8%,-6%,3%,-4%
